Source: PubChem BioAssay AID1159580 (chemical genetic matrix, 2015)
The campaign covered roughly 5,500 compounds. About 2,000 (36%) were called active. Inconclusive results (about 18%) are left out. Cut-off read from the data, not from the text of the source: active = normalized growth mostly below about 0.91 (no sharp cut-off); inconclusive = no clear call, values can overlap the other calls; inactive = mostly above about 0.92. Some of the results follow.

Assay: chemical genetic growth profiling, strain panel (AID 1159580);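 note: tested at 20 µM; growth read once vehicle control cultures reached saturation at 30 °C; 1 = growth at the plate median or of vehicle wells; lower values mean less growth of the strain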
Details: S. cerevisiae deletion strains, growth OD
[1] = locus YAR019C, strain CDC15, stronger effect = lower value
[2] = locus YBL105C, strain PKC1, stronger effect = lower value
[3] = locus YBR135W, strain CKS1, stronger effect = lower value
[4] = locus YBR136W, strain MEC1, stronger effect = lower value
[5] = locus YBR160W, strain CDC28, stronger effect = lower value
[6] = locus YDL017W, strain CDC7, stronger effect = lower value
[7] = locus YDL028C, strain MPS1, stronger effect = lower value
[8] = locus YDL101C, strain DUN1, stronger effect = lower value
[9] = locus YDL108W, strain KIN28, stronger effect = lower value
[10] = locus YDL132W, strain cdc53, stronger effect = lower value
[11] = locus YDL214C, strain PRR2, stronger effect = lower value
[12] = locus YDR052C, strain DBF4, stronger effect = lower value
[13] = locus YDR054C, strain cdc34, stronger effect = lower value
[14] = locus YDR226W, strain ADK1, stronger effect = lower value
[15] = locus YDR477W, strain SNF1, stronger effect = lower value
[16] = locus YER123W, strain YCK3, stronger effect = lower value
[17] = locus YER133W, strain GLC7, stronger effect = lower value
[18] = locus YFL009W, strain cdc4, stronger effect = lower value
[19] = locus YFL029C, strain CAK1, stronger effect = lower value
[20] = locus YFR003C, strain YPI1, stronger effect = lower value
[21] = locus YFR019W, strain FAB1, stronger effect = lower value
[22] = locus YFR028C, strain CDC14, stronger effect = lower value
[23] = locus YGR040W, strain KSS1, stronger effect = lower value
[24] = locus YGR052W, strain FMP48, stronger effect = lower value
[25] = locus YGR092W, strain DBF2, stronger effect = lower value
[26] = locus YHR030C, strain SLT2, stronger effect = lower value
[27] = locus YHR079C, strain IRE1, stronger effect = lower value
[28] = locus YHR082C, strain KSP1, stronger effect = lower value
[29] = locus YHR205W, strain SCH9, stronger effect = lower value
[30] = locus YIL147C, strain SLN1, stronger effect = lower value
[31] = locus YJL095W, strain BCK1, stronger effect = lower value
[32] = locus YJL128C, strain PBS2, stronger effect = lower value
[33] = locus YJL157C, strain FAR1, stronger effect = lower value
[34] = locus YJR016C, strain ILV3, stronger effect = lower value
[35] = locus YJR066W, strain TOR1 (second series), stronger effect = lower value
[36] = locus YJR066W, strain TOR1, stronger effect = lower value
[37] = locus YKL048C, strain ELM1, stronger effect = lower value
[38] = locus YKL067W, strain YNK1, stronger effect = lower value
[39] = locus YKL101W, strain HSL1, stronger effect = lower value
[40] = locus YKL193C, strain SDS22, stronger effect = lower value
[41] = locus YKL203C, strain TOR2, stronger effect = lower value
[42] = locus YLR113W, strain HOG1, stronger effect = lower value
[43] = locus YLR133W, strain CKI1, stronger effect = lower value
[44] = locus YLR403W, strain SFP1, stronger effect = lower value
[45] = locus YML070W, strain DAK1, stronger effect = lower value
[46] = locus YMR001C, strain CDC5, stronger effect = lower value
[47] = locus YMR205C, strain PFK2 (second series), stronger effect = lower value
[48] = locus YMR277W, strain FCP1, stronger effect = lower value
[49] = locus YNL006W, strain LST8, stronger effect = lower value
[50] = locus YNL020C, strain ARK1, stronger effect = lower value
[51] = locus YNL161W, strain CBK1, stronger effect = lower value
[52] = locus YNL183C, strain NPR1, stronger effect = lower value
[53] = locus YNL207W, strain RIO2, stronger effect = lower value
[54] = locus YNL222W, strain SSU72, stronger effect = lower value
[55] = locus YNL307C, strain MCK1 (second series), stronger effect = lower value
[56] = locus YOL078W, strain AVO1, stronger effect = lower value
[57] = locus YOL136C, strain PFK27, stronger effect = lower value
[58] = locus YOR061W, strain CKA2, stronger effect = lower value
[59] = locus YOR119C, strain RIO1, stronger effect = lower value
[60] = locus YOR231W, strain MKK1, stronger effect = lower value
[61] = locus YOR329C, strain SCD5, stronger effect = lower value
[62] = locus YPL031C, strain PHO85, stronger effect = lower value
[63] = locus YPL153C, strain RAD53, stronger effect = lower value
[64] = locus YPL204W, strain HRR25, stronger effect = lower value
[65] = locus YPL209C, strain IPL1, stronger effect = lower value
[66] = locus YPL256C, strain CLN2, stronger effect = lower value
[67] = locus YPR025C, strain CCL1, stronger effect = lower value
[68] = locus YPR106W, strain ISR1, stronger effect = lower value
[69] = locus YPR111W, strain DBF20, stronger effect = lower value
[70] = strain NNK1, stronger effect = lower value
[71] = strain TSCII, stronger effect = lower value

Measured: normalized growth

N/C(CSc1ccc(Cl)cc1)=N/OC(=O)c1ccc(C(F)(F)F)cc1
inactive: [11] 0.798 | [12] 0.912 | [15] 0.798 | [16] 0.774 | [17] 0.853 | [20] 0.908 | [23] 0.816 | [24] 0.838 | [25] 0.805 | [27] 0.739 | [28] 0.788 | [29] 0.604 | [31] 0.7 | [32] 0.889 | [33] 0.826 | [35] 0.687 | [36] 0.651 | [37] 0.953 | [38] 0.826 | [39] 0.863 | [41] 0.859 | [43] 0.822 | [44] 0.761 | [45] 0.852 | [47] 0.836 | [50] 0.836 | [51] 0.9 | [52] 0.82 | [55] 0.786 | [57] 0.852 | [58] 0.803 | [59] 0.845 | [60] 0.791 | [62] 0.807 | [63] 0.811 | [64] 0.786
active: [1] 0.853 | [2] 0.895 | [3] 0.89 | [4] 0.889 | [5] 0.874 | [6] 0.893 | [7] 0.847 | [8] 0.867 | [9] 0.881 | [10] 0.886 | [13] 0.87 | [14] 0.867 | [18] 0.841 | [19] 0.853 | [21] 0.766 | [22] 0.86 | [26] 0.422 | [30] 0.876 | [34] 0.889 | [40] 0.885 | [42] 0.619 | [46] 0.866 | [48] 0.855 | [49] 0.892 | [53] 0.874 | [54] 0.872 | [56] 0.877 | [61] 0.9 | [65] 0.892 | [66] 0.647 | [67] 0.886 | [68] 0.875 | [69] 0.855 | [70] 0.862 | [71] 0.85

N/C(CSc1ncccc1C(F)(F)F)=N/OC(=O)Nc1cccc(Cl)c1
active: [26] 0.582 | [42] 0.819 | [52] 0.384 | [66] 0.845
inactive: [1] 1 | [2] 0.995 | [3] 0.969 | [4] 0.995 | [5] 0.995 | [6] 0.996 | [7] 0.988 | [8] 0.993 | [9] 0.996 | [10] 0.98 | [11] 0.877 | [12] 1 | [13] 0.987 | [14] 0.983 | [15] 0.857 | [16] 0.724 | [17] 0.82 | [18] 0.996 | [19] 0.992 | [20] 0.995 | [21] 0.946 | [22] 0.991 | [23] 0.881 | [24] 0.793 | [25] 0.836 | [27] 0.788 | [28] 0.946 | [29] 0.875 | [30] 0.995 | [31] 0.618 | [32] 0.967 | [33] 0.94 | [34] 0.989 | [35] 0.71 | [36] 0.841 | [37] 0.977 | [38] 0.897 | [39] 0.911 | [40] 0.987 | [41] 0.93 | [43] 0.926 | [44] 0.904 | [45] 0.837 | [46] 0.994 | [47] 0.916 | [48] 0.988 | [49] 1 | [50] 0.919 | [51] 0.986 | [53] 0.988 | [54] 0.997 | [55] 0.923 | [56] 0.994 | [57] 0.916 | [58] 0.931 | [59] 0.885 | [60] 0.749 | [61] 0.986 | [62] 0.836 | [63] 0.717 | [64] 0.78 | [65] 0.99 | [67] 0.988 | [68] 0.984 | [69] 0.974 | [70] 0.99 | [71] 0.991
